Assay results from ChEMBL document CHEMBL4296182, “CO-ADD screening of NIH NCI Diversity Set V”.
For part of these data: Results with a measured potency or affinity are listed apart.

What was measured:
Staphylococcus aureus = assay: Antibacterial activity against Staphylococcus aureus MRSA ATCC 43300 (CO-ADD:GP_020); MIC in CAMBH media using NBS plates, by Resazurin F(560/590); assay type: functional; conditions: Concentration 20 uM, ASSAY_TEST Inhibition of Bacterial Growth, detection method Resazurin, Fluorescence (ex560/em590), MEDIA CAMHB, plate type 384well, CORNING #3640, time 18 hr
Acinetobacter baumannii = assay: Antibacterial activity against Acinetobacter baumannii ATCC 19606 (CO-ADD:GN_034); MIC in CAMBH media using NBS plates, by Resazurin F(560/590); assay type: functional; conditions: Concentration 20 uM, ASSAY_TEST Inhibition of Bacterial Growth, detection method Resazurin, Fluorescence (ex560/em590), MEDIA CAMHB, plate type 384well, CORNING #3640, time 18 hr
Escherichia coli = assay: Antibacterial activity against Escherichia coli ATCC 25922 (CO-ADD:GN_001); MIC in CAMBH media using NBS plates, by Resazurin F(560/590); assay type: functional; conditions: Concentration 20 uM, ASSAY_TEST Inhibition of Bacterial Growth, detection method Resazurin, Fluorescence (ex560/em590), MEDIA CAMHB, plate type 384well, CORNING #3640, time 18 hr
Klebsiella pneumoniae = conditions: Concentration 20 uM; ASSAY_TEST Inhibition of Bacterial Growth; detection method Absorption (OD600); MEDIA CAMHB; plate type 384well; NBS; CORNING #3640; time 18 hr
Candida albicans = conditions: 20 µM
Cryptococcus neoformans = conditions: Concentration 20 uM; ASSAY_TEST Inhibition of Fungal Growth; detection method Resazurin; Absorption (OD600-OD570); plate type 384well; NBS; CORNING #3640

Row | SMILES | Inhibition (Staphylococcus aureus) [%] | Inhibition (Acinetobacter baumannii) [%] | Inhibition (Escherichia coli) [%] | Inhibition (Klebsiella pneumoniae) [%] | Inhibition (Candida albicans) [%] | Inhibition (Cryptococcus neoformans) [%]
1 | CC(C)(C(N)=O)c1ccccc1 | 17.59 | -10.23 | 13.36 | 17.26 | -1.04 | -2.3
2 | CCOC(=O)Nc1c(Cl)n(C)c(=O)n(C)c1=O | -8.24 | 9.75 | -16.55 | 17.7 | 6.3 | 20.83
3 | Cc1cccc(C(O)C(O)c2cccc(C)n2)n1 (configuration not stated) | 7.22 | -14.61 | 8.35 | 7.91 | 0.07 | -7.77
4 | C/C(=N\NC(N)=O)c1ccc(Cl)c(-n2cccc2)c1 | 16.93 | -8.65 | 6.19 | 13.36 | 4.13 | -10.07
5 | Cn1c(=O)c2nc(COc3ccc(C(C)(C)C)cc3)[nH]c2n(C)c1=O | -1.06 | -14.84 | 1.91 | 9.47 | 3.68 | -17.46
6 | COc1ccc(NC2=CC(=S)NC(C)(C)C2)cc1 | 11.18 | -15.84 | 12.98 | 4.99 | 2.09 | -8.08
7 | CCCCOC(=O)c1cccnc1 | 2.44 | -6.99 | 12.49 | 13.5 | 1.04 | -0.89
8 | CCCN(CCC)c1ccc(/C=C/c2ccc3cc(OCC)ccc3n2)cc1 | 6.79 | 8.69 | -3.61 | 28.88 | -0.13 | -5.04
9 | CCOC(=O)c1cc(-c2cccnc2)nc2c(Cl)cc(Cl)cc12 | 15.12 | -10.84 | 5.86 | 9.75 | 4.8 | -6.65
10 | COC(=O)c1cc2c(n1S(=O)(=O)c1ccc(C)cc1)C(=O)C(=O)c1[nH]cc(C(=O)OCc3ccccc3)c1-2 | 12.8 | -9.93 | 4.92 | 10.02 | -2.87 | -5.89
11 | OC(C#Cc1ccccc1)(c1ccccc1)c1ccccc1 | 14.7 | 1.28 | -2.05 | 4.96 | 3.27 | -7.2
12 | C#CCSc1nc(-c2ccco2)n[nH]1 | 6.25 | 16.42 | -3.2 | 9.41 | 3.4 | -6.15
13 | Cc1nc2ccnn2c(O)c1CCc1ccccc1 | 8.7 | -8.36 | 1.1 | 10.44 | 5.45 | -6.6
14 | Cc1nccnc1Sc1ccccc1 | 3.9 | -12.89 | 2.25 | 5.26 | 7.15 | -6.77
15 | CC1=NC2=CC=CC3=NC(C(Cl)(Cl)Cl)=NC(=N1)N23 | -3.19 | 10.22 | 9.49 | 11.94 | 1.15 | -10.05
16 | Cc1nc2ccc(Cl)cn2c1[N+](=O)[O-] | 1.58 | 13.48 | -8.75 | 13.85 | 5.38 | -3.42
17 | CSC(=NS(=O)(=O)c1ccccc1)NNC(=O)c1c(-c2c(Cl)cccc2Cl)noc1C | 2.63 | 2.35 | -1.44 | 10.18 | 6.77 | -2.9
18 | Cc1cc(=O)c2c(o1)C(=O)c1occc1C2=O | -16.99 | -9.35 | -16.26 | 2.36 | 7.04 | 24.84
19 | Fc1ccc(-c2cc(-c3cccs3)cc(-c3ccccc3)n2)cc1 | 2.48 | 12.33 | -3.88 | 7.87 | 6.36 | -7.45
20 | CCCCC(=O)N1CCCC(C)C1 (configuration not stated) | 12.48 | -11.97 | 4.56 | -3.93 | 4.76 | -4.37
21 | Nc1ncnc2c1ncn2C1C=C(CO)C(O)C1O (configuration not stated) | 4.94 | -16.45 | 9.33 | 9.87 | 1.07 | -6.12
22 | c1cncc(-c2nc3ccccc3s2)c1 | -7.01 | 4.56 | -11.97 | 2.37 | 4.69 | 25.76
